# Screening results: PubChem, several laboratories
# D1 allo mod – D1 dopamine receptor (human) allosteric modulation; P21728; HEK293 D1, CRE-luciferase, dopamine EC30 potentiation; actives deviate in either direction; B-score at 10 µM; actives 5.9% (n = 58,000);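 active means luminescence count or its row- and column-corrected plate score outside the 99.7% band of the plate's sample wells, on either side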
# hDAT+cocaine – human DAT dopamine uptake with cocaine, either direction | Q01959 | LLC-PK1 hDAT cells, [14C]-dopamine uptake with cocaine IC80; actives deviate in either direction | B-score at 10 µM | actives 1.3% (n = 110,000) | AID 449768;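 active means Z score or B-score, a plate-position-corrected score, falls beyond the plate's 99.7% confidence bounds, in either direction; inactive means both scores lie inside the 99.7% bounds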;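 further: scored against the spread of the other compound wells on the same plate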
# Target sequence (Q01959 whole entry, looked up): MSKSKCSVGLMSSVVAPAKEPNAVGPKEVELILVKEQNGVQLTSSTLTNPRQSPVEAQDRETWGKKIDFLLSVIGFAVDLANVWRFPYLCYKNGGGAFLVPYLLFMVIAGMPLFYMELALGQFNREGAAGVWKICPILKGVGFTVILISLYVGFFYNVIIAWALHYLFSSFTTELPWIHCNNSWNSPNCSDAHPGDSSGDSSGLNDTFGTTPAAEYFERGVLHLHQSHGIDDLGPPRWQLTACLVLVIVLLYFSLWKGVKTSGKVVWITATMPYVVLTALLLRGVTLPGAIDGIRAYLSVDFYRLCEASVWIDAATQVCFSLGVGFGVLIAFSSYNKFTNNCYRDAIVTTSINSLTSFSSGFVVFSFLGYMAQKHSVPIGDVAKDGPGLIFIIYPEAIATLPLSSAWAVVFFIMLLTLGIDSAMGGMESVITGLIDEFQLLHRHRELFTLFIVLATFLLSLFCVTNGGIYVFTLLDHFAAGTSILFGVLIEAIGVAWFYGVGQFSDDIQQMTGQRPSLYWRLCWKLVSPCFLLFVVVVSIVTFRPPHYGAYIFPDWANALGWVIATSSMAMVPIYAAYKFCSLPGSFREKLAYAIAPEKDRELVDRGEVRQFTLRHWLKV
# BAP1 block – human BAP1 deubiquitinase inhibition; Q92560; AID 436; actives 0.48% (n = 72,000); recombinant BAP1, Ub-AMC hydrolysis fluorescence kinetic; stronger effect = lower value; calls only at 20 µM;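 active means activity remaining at or below 50% of control, provided the compound also passes the data quality filters; inactive means the rest, including low values that fail the filters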;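 further: 100% = DMSO wells rate and 0% = substrate alone blank rate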
# An asterisk follows results filed as active; i = inactive; nt = not tested or not shown; + = active, no number. This is one part of a sample in which hits are shown more often than they occur.
SMILES,D1 allo mod,hDAT+cocaine,BAP1 block
COc1cccc(N2CCN(c3ncnc4c3[nH]c3ccccc34)CC2C)c1 (stereo not drawn),nt,-0.84,i
Cc1ccc(-c2csc(NC(=O)c3ccc(S(=O)(=O)N(C)C)cc3)n2)cc1,nt,nt,i
COc1ccc(C(=O)n2nc(-c3ccccc3)nc2SC)cc1,nt,0.41,nt
CN(C)S(=O)(=O)n1cnc2ccccc21,-0.32,-0.55,i
CNC(=O)CSc1nnc(-c2cc(C)cc(C)c2)o1,-3.2*,-0.092,i
Cc1cccc(NC(=O)c2nc[nH]c2C(=O)N[C@@H](CC(C)C)C(=O)OC(C)(C)C)c1,nt,2.7*,nt
CSc1sc(C(=O)O)c2c1C(=O)CCC2,nt,-2.3*,i
CCN(CC)c1ccc(Nc2nc(N3CCOCC3)c3ccccc3n2)cc1,nt,-0.021,nt
Cc1ccc(C(=O)Nc2ccc3c(c2)CCC3)o1,-3.5,1.4,nt
Cc1nc2sc(C(c3ccccc3)N3CC(C)OC(C)C3)c(O)n2n1 (stereo not drawn),-0.0048,0.17,i
O=C(CCCCn1c(=O)c2ccccc2n(Cc2ccc(F)cc2)c1=O)NCc1ccco1,nt,0.28,i
CCOc1ccccc1NC(=O)CN(c1ccc(C)cc1)S(=O)(=O)c1c(C)noc1C,1.4,1.6,i
CCc1cc2c(=O)c(-c3cscn3)coc2cc1OC(C)=O,nt,nt,i
O=C(NCc1ccc(F)cc1)C(=O)NCC1OCCN1C(=O)c1ccc(Cl)cc1 (stereo not drawn),nt,2.4*,nt
O=C(c1cccc(Br)c1)N1CCN(C(=O)c2cccc(Br)c2)CC1,nt,2.2*,nt
COc1ccc(Nc2nc(N3CCCC3)c3ccccc3n2)cc1,-6.9*,0.61,nt
O=C(COc1ccc(S(=O)(=O)N2CCc3ccccc32)cc1Cl)NCc1ccccn1,0.28,2.2*,i
COc1ccc(C)cc1Nc1n[nH]c(C)c1[N+](=O)[O-],nt,nt,i
N#Cc1c2c(c(NCCCN3CCOCC3)n3c1nc1ccccc13)CCC2,0.0091,1.1,nt
COc1ccc(C2C3=C(CC(C)(C)CC3=O)OC3=C2C(=O)CC(C)(C)C3)cc1[N+](=O)[O-],nt,nt,i
COc1ccc(C2=Nn3c(nnc3-c3ccncc3)SC2)cc1,nt,-0.17,nt
CCn1c(=O)n(CCOC)c(=O)c2c3c(sc21)CCCC3,6.3*,-0.56,i
C=CCc1ccccc1OCC(CN1CCCCC1)OC(C)=O (stereo not drawn),-4.5*,-0.31,i
O=C(Oc1ccc(N(C(=O)c2ccncc2)S(=O)(=O)c2ccccc2)c2ccccc12)c1ccncc1,nt,nt,i
Cc1ccccc1NC(=O)CSc1nc(Nc2ccccc2)nc(N2CCOCC2)n1,2.2,0.63,i
SMILES,D1 allo mod,hDAT+cocaine,BAP1 block
COc1ccccc1-n1c(=O)[nH]c2c(C(N)=O)nc(-c3cccnc3)nc21,18*,-1.5,i
COC(=O)c1c(NC(=O)CN2CCN(C(=O)c3ccco3)CC2)c2cc(C)ccc2n1C,-2.8*,0.15,i
O=S1(=O)C=C(Sc2nc3ccccc3s2)c2ccccc21,-3.7*,-0.63,i
c1cncc(-c2nc(-c3ccco3)cs2)c1,1.1,-0.0029,i
CCNc1ccc(C(F)(F)F)c([N+](=O)[O-])c1,nt,nt,i
O=C(Nc1nnc(Cc2ccccc2)s1)c1ccccc1I,nt,nt,i
O=C(COc1ccccc1[N+](=O)[O-])Nc1ccc(C(=O)OC2CCCCC2)cc1,nt,nt,i
Cc1ccc(Cl)cc1N(Cc1ccc(C(=O)NCC2CCCO2)cc1)S(=O)(=O)c1ccccc1 (stereo not drawn),nt,nt,i
CCn1c(N2CCN(CC(=O)c3ccc(OC)cc3)CC2)nc2ccccc21,-0.8,-7.6*,i
O=C1CC(N2CCN(Cc3ccc4c(c3)OCO4)CC2)C(=O)N1Cc1ccc(N2CCCC2=O)cc1 (stereo not drawn),nt,0.061,nt
CCN(CC)CCNC(=O)CCCCn1c(=S)[nH]c2c([nH]c3ccc(OC)cc32)c1=O,0.93,2.6*,i
COc1ccc(/C=N/OCC(=O)N2CC3(C)CC2CC(C)(C)C3)cc1OC (stereo not drawn),nt,2.8*,nt
CCOC(=O)c1ccc2nc(NC(=O)c3ccco3)sc2c1,-4.8*,0.72,i
CC(C)OC(=O)c1cc2c(ccn2C)n1CC(=O)N1CCC(Cc2ccccc2)CC1,nt,2.2*,nt
OCCN1CCN(c2ncnc3c2sc2nc(N4CCOCC4)c4c(c23)CCC4)CC1,2.6,0.34,nt
CCOc1ccc(CCNC(=O)c2ccc(N3CCCC3=O)cc2)cc1OCC,nt,-7.7*,nt
O=C(Cn1cc2c(n1)CCCC2)NCCCN1CCCC1,-0.61,-0.025,i
Cc1cc(C)c2cc(CN(CCN3CCCC3)C(=O)Nc3ccc(F)cc3)c(=O)[nH]c2c1,-3.1*,0.56,i
CCCc1ccc(Oc2c(C)oc3cc(OCC)ccc3c2=O)cc1,nt,nt,i
COc1ccc([C@@H]2Sc3ccccc3N(CCN(C)C)C(=O)[C@@H]2OC(C)=O)cc1,-6.8*,0.41,i
CC(=O)Nc1ccc(S(=O)(=O)NC2CCC(C(=O)O)CC2)cc1 (stereo not drawn),nt,nt,i
CCN(CC)CCn1c(-c2ccccc2)nc(=S)c2c1CC(C)(C)OC2,nt,0.13,nt
CCN(CC)C(=O)CSc1nc(N)c2c3c(sc2n1)CC(C)CC3 (stereo not drawn),nt,2.1*,nt
Cc1cc(N2CCN(C)CC2)nc2ccc(NC(=O)c3ccc(Br)o3)cc12,-4.2*,0.84,nt
CCCC(O)(c1ccc(Cl)cc1)C(CN1CCOCC1)c1ccccc1 (stereo not drawn),nt,-2.8*,nt
SMILES,D1 allo mod,hDAT+cocaine,BAP1 block
O=C(CSc1nnc(-c2cccs2)n1Cc1ccccc1)NCc1ccc2c(c1)OCO2,nt,2.1,nt
O=C(O)CCC(=O)Nc1cccc(NC(=O)c2ccc(Br)cc2)c1,nt,nt,i
Cc1ccc(C)c(Cn2nnc3c(=O)[nH]c(C4CCCN(C(=O)C5CCC5)C4)nc32)c1 (stereo not drawn),2.4,1.9,i
CCCCCc1nc(N)c(C#N)c(-c2ccco2)c1CCCC,nt,-0.032,nt
CC(NC(=O)Cn1nc(C(=O)O)c2ccccc2c1=O)c1ccccc1 (stereo not drawn),0.19,0.53,i
O=C(/C=N/O)NCc1ccncc1,1.2,0.49,i
Cc1cc2nn(-c3ccccc3)nc2cc1NC(=O)c1ccc(Br)o1,nt,nt,i
COc1cccc(C2C(N3C(=O)c4ccccc4C3=O)C(=O)N2c2ccc(C)cc2C)c1 (stereo not drawn),nt,nt,i
CC1CC(C)CN(S(=O)(=O)c2ccc(C(=O)Nc3cccc(-c4nc5ccccc5s4)c3)cc2)C1 (stereo not drawn),nt,nt,i
CC1=C(C(=O)OCCOc2ccccc2)C(c2ccccc2OC(C)C)C2=C(CCCC2=O)N1 (stereo not drawn),nt,nt,i
CCOc1ccc(OCC)c(NC(=O)CN(c2ccc(C)cc2)S(=O)(=O)c2c(C)noc2C)c1,4.7*,-0.38,i
CCCc1[nH]nc2c1C(c1cccc(OC(=O)c3ccco3)c1)C(C#N)=C(N)O2 (stereo not drawn),2.6,-0.0056,i
Cc1ccccc1C(=O)Nc1ccc2nc(NC(=O)c3ccccc3C)sc2c1,nt,nt,i
COCCn1c(=O)[nH]c2cc(C(=O)NCCCN3CCN(c4ccc(F)cc4)CC3)ccc2c1=O,-4.4*,-0.024,i
CC(C)C(=O)N1CCC(CN=Cc2c(O)n(C3CCCCC3)c(=O)n(C3CCCCC3)c2=O)CC1,0.093,3.2*,i
CN1C(=O)CC(N2CCN(CC(=O)N3CCCC3)CC2)C1=O (stereo not drawn),-1,-0.34,i
Cc1ccc(-c2nc3ccccc3[nH]2)s1,-2.1,1.5,nt
CCCCc1ccc(NC(=O)c2cc3ccccc3o2)cc1,nt,nt,i
CCN(CC)c1ccc(-c2nn3c(-c4n[nH]c5c4CCC5)nnc3s2)cc1,0.85,0.027,nt
O=C(Nc1ccc2c(c1)CCC2)c1ccc(Br)o1,nt,2.2*,nt
